The nature of assay [1]: qHTS RealTime-Glo MT Cell Viability Assay in HepG2 cells - 40 hour (AID 1224870). Also: nearly all actives have a fitted effect of over 50% in size. Also: potency is read from the fitted curve at half-maximal effect. An outline of the steps: (§1)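 Real-time viability: cells seeded at 600 per well together with NanoLuc and cell-permeant prosubstrate, compounds added after 5 h incubation. Luminescence tracked at 0, 8, 16, 24, 32 and 40 h of exposure.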
Background: Quantitative high-throughput screening tests each substance at several concentrations.

Assay [2] can be described thus: A CellTox Green Cytotoxicity Assay to monitor cytotoxicity in HEK293 cells - 40 hour (AID 1224871). Also: nearly all actives have a fitted effect of over 45% in size. Also: potency is read from the fitted curve at half-maximal effect. A digest of the protocol:
(§2)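 Tox21 screen in HEK293: membrane-impermeant cyanine dye fluoresces on binding dead-cell DNA; compound pinned 5 h post-seeding, plates held at 37 C, signal read repeatedly through 40 h.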

Assay [3] can be described thus: qHTS RealTime-Glo MT Cell Viability Assay in HEK293 cells - 16 hour (AID 1224872). Also: nearly all actives have a fitted effect of over 50% in size. Also: potency is read from the fitted curve at half-maximal effect. An outline of the steps: (§3)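 Quantitative high-throughput screen of the Tox21 10K library in HEK293: cells and RealTime-Glo reagents plated together, compound added at 5 h, luminescence monitored through 40 h at 37 C.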
A short description of assay [4]: qHTS RealTime-Glo MT Cell Viability Assay in HepG2 cells - 8 hour (AID 1224873). Also: nearly all actives have a fitted effect of over 55% in size. A digest of the protocol: as §1
Assay [5] is described as follows: qHTS RealTime-Glo MT Cell Viability Assay in HEK293 cells - 40 hour (AID 1224874). Also: nearly all actives have a fitted effect of over 50% in size. Also: potency is read from the fitted curve at half-maximal effect. As to conditions: RealTime-Glo luminescence; max response: active compounds read low. A digest of the protocol: (§4)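 HEK293 + NanoLuc + prosubstrate, 600 cells/well; 5 h, 37 C/5% CO2; compound 23 nL in DMSO by pintool; 37 C; luminescence read at 0, 8, 16, 24, 32 and 40 h time points.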
Assay [6] in a line: A CellTox Green Cytotoxicity Assay to monitor cytotoxicity in HepG2 cells - 16 hour (AID 1224876). Also: nearly all actives have a fitted effect of over 45% in size. Also: potency is read from the fitted curve at half-maximal effect. A digest of the protocol: (§5)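 Measurements at 0, 8, 16, 24, 32 and 40 h of treatment captured CellTox Green fluorescence in HepG2 cells that had been co-plated with reagent and preincubated 5 h at 37 C/5% CO2.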
A short description of assay [7]: qHTS RealTime-Glo MT Cell Viability Assay in HepG2 cells - 32 hour (AID 1224877). Also: nearly all actives have a fitted effect of over 55% in size. A digest of the protocol: (§6)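 Compound treatment began 5 h after plating HepG2 cells (600/well) with NanoLuc luciferase and prosubstrate. Plates stayed at 37 C for 40 h; luminescence was captured at six time points, 0 h through 40 h.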
Assay [8] is described as follows: A CellTox Green Cytotoxicity Assay to monitor cytotoxicity in HepG2 cells - 40 hour (AID 1224879). Also: nearly all actives have a fitted effect of over 40% in size. Also: potency is read from the fitted curve at half-maximal effect. An outline of the steps:
as §5

Assay [9] can be described thus: qHTS RealTime-Glo MT Cell Viability Assay in HEK293 cells - 0 hour (AID 1224880). Also: top concentration of the series differs between compounds; nearly all actives have a fitted effect of over 45% in size. A digest of the protocol:
as §4

Assay [10] in a line: A CellTox Green Cytotoxicity Assay to monitor cytotoxicity in HEK293 cells - 32 hour (AID 1224881). Also: nearly all actives have a fitted effect of over 40% in size. Also: potency is read from the fitted curve at half-maximal effect. A digest of the protocol:
as §2

A short description of assay [11]: A CellTox Green Cytotoxicity Assay to monitor cytotoxicity in HepG2 cells - 0 hour (AID 1224882). Also: nearly all actives have a fitted effect of over 35% in size. An outline of the steps:
as §5

A short description of assay [12]: A CellTox Green Cytotoxicity Assay to monitor cytotoxicity in HEK293 cells - 8 hour (AID 1224884). Also: nearly all actives have a fitted effect of over 35% in size. Also: potency is read from the fitted curve at half-maximal effect. An outline of the steps:
as §2

The nature of assay [13]: qHTS RealTime-Glo MT Cell Viability Assay in HEK293 cells - 24 hour (AID 1224886). Also: nearly all actives have a fitted effect of over 50% in size. Also: potency is read from the fitted curve at half-maximal effect. An outline of the steps: as §3
A short description of assay [14]: A CellTox Green Cytotoxicity Assay to monitor cytotoxicity in HEK293 cells - 16 hour (AID 1224888). Also: nearly all actives have a fitted effect of over 35% in size. Also: potency is read from the fitted curve at half-maximal effect. An outline of the steps:
as §2

Assay [15] is described as follows: A CellTox Green Cytotoxicity Assay to monitor cytotoxicity in HEK293 cells - 24 hour (AID 1224875). Also: nearly all actives have a fitted effect of over 45% in size. Also: potency is read from the fitted curve at half-maximal effect. A digest of the protocol:
as §2

Assay [16] in a line: A CellTox Green Cytotoxicity Assay to monitor cytotoxicity in HepG2 cells - 24 hour (AID 1224878). Also: nearly all actives have a fitted effect of over 45% in size. Also: potency is read from the fitted curve at half-maximal effect. A digest of the protocol: as §5
Assay [17] can be described thus: A CellTox Green Cytotoxicity Assay to monitor cytotoxicity in HepG2 cells - 32 hour (AID 1224883). Also: nearly all actives have a fitted effect of over 50% in size. Also: potency is read from the fitted curve at half-maximal effect. A digest of the protocol:
as §5

Assay [18] in a line: qHTS RealTime-Glo MT Cell Viability Assay in HepG2 cells - 16 hour (AID 1224885). Also: nearly all actives have a fitted effect of over 50% in size. Also: potency is read from the fitted curve at half-maximal effect. A digest of the protocol:
as §6

The nature of assay [19]: qHTS RealTime-Glo MT Cell Viability Assay in HEK293 cells - 8 hour (AID 1224887). Also: nearly all actives have a fitted effect of over 50% in size. Also: potency is read from the fitted curve at half-maximal effect. An outline of the steps:
as §4

A short description of assay [20]: qHTS RealTime-Glo MT Cell Viability Assay in HepG2 cells - 0 hour (AID 1224889). Also: nearly all actives have a fitted effect of over 50% in size. An outline of the steps: as §6

Structures are written as SMILES. Values without a mark were called inactive. Results filed as inconclusive are left out. Activity calls are given as the source filed them. Calls follow the shape of the dose curve; as a rule, active = well fitted curve in the direction sought with a large enough effect in the repeat runs; inconclusive = weak or mixed curves; inactive = no such curve, though single readings can be large; an effect the other way counts as inactive or inconclusive.
% is scaled to controls: 0 for no effect and ±100 for the full control effect.

In the case of `Clc1ccc(C2(Cn3cncn3)CC(Br)CO2)c(Cl)c1` (stereo not given), the Potency entry in [1], in assay [2], in assay [4], in assay [6], in assay [7] and in assay [9] was “inactive” throughout. Further, the Potency entry in assay [10], in [11], in assay [12] and in assay [14] was “inactive” throughout. Moreover, the Potency is 24.4 µM (active) in assay [3], 21.7 µM (active) in assay [5], 38.7 µM (active) in [8] and 27.4 µM (active) in [13].

Consider `Cc1ccc(-c2c(Cl)nc(C#N)n2S(=O)(=O)N(C)C)cc1`, for which the Potency entry in assay [1], in assay [2], in assay [3], in assay [4], in assay [15] and in assay [6] was “inactive” throughout. In addition, the Potency result in assay [7], in [16], in assay [8], in assay [9], in assay [10] and in assay [11] was “inactive” each time. Besides, the Potency result in assay [17], in assay [12], in [18], in [13], in assay [19] and in assay [14] was “inactive” throughout.

On to `COP(=S)(OC)Oc1ccc([N+](=O)[O-])cc1Cl`, for which the Potency entry in assay [1], in [2], in [4], in [15], in [6] and in [7] was “inactive” each time. Moreover, the Potency entry in [16], in [8], in [9], in [10], in [11] and in [17] was “inactive” in each case. Further, the Potency entry in [12], in [18], in assay [13], in assay [14] and in [20] was “inactive” each time. Also, in assay [5], the max response is -20.6%.

Take `[CH3][Sn]([CH3])([Cl])[Cl]`: the Potency result in [1], in assay [2], in [4], in assay [15], in assay [6] and in assay [7] was “inactive” in each case. In addition, the Potency result in [16], in assay [9], in assay [10], in assay [11], in assay [12] and in [18] was “inactive” throughout. Moreover, the Potency entry in [19], in [14] and in assay [20] was “inactive” in each case.

Turning to `CO/N=C(/C(=O)OC)c1ccccc1COc1ccccc1C`, the Potency entry in [1], in assay [2], in assay [3], in assay [4], in assay [15] and in [6] was “inactive” throughout. Also, the Potency entry in assay [7], in assay [16], in assay [8], in [9], in assay [10] and in [11] was “inactive” each time. Moreover, the Potency entry in assay [17], in [12], in assay [18], in [13], in assay [14] and in assay [20] was “inactive” each time.

Turning to `O=[N+]([O-])c1cc(C(F)(F)F)cc([N+](=O)[O-])c1Cl`, the Potency result in [1], in assay [2], in assay [4], in assay [15], in [6] and in assay [7] was “inactive” throughout. Moreover, the Potency entry in [16], in assay [8], in [9], in assay [10], in assay [11] and in assay [12] was “inactive” each time. Besides, the Potency entry in assay [18], in assay [14] and in [20] was “inactive” in each case. In addition, in assay [19], the Potency is 43.8 µM (active).

On to `O=C(NC(=O)c1c(F)cccc1F)Nc1cc(Cl)c(Oc2ncc(C(F)(F)F)cc2Cl)c(Cl)c1`, for which the Potency result in [1], in assay [2], in assay [4], in assay [15], in assay [6] and in [16] was “inactive” in each case. Moreover, the Potency entry in assay [8], in assay [9], in [10], in assay [11], in assay [17] and in [12] was “inactive” in each case. The Potency result in assay [19], in assay [14] and in assay [20] was “inactive” throughout.

On to `II`, for which the Potency in assay [1] was 5.49 µM (active); in assay [2] it was 38.9 µM (active); in [15] it was 38.9 µM (active); in assay [6], 38.9 µM (active); in [16], 34.7 µM (active); in assay [8], 38.9 µM (active). Further, the Potency in assay [10] was 38.9 µM (active); in assay [17], 38.9 µM (active); in [12], 34.7 µM (active); in assay [18] it was 27.5 µM (active); in assay [14] it was 38.9 µM (active). Further, the Potency result in [3], in assay [11], in [13] and in [19] was “inactive” each time. The max response in assay [5] is -3.85%.
